Most compounds without a hit are left out; they make up all but 2.4% or so of the library.
D2 PAM-1 – positively modulates the human D2 dopamine receptor allosterically | P14416 | HEK293 T-REx D2, calcium flux, EC20 dopamine potentiation | potentiation, % at 10 µM | 0.34% of 340,000 active | AID 485347;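 active = potentiation over 3 SD above the plate norm, cut at about 30% in these data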; note: 0% is about no effect
Target sequence (P14416 whole entry, looked up): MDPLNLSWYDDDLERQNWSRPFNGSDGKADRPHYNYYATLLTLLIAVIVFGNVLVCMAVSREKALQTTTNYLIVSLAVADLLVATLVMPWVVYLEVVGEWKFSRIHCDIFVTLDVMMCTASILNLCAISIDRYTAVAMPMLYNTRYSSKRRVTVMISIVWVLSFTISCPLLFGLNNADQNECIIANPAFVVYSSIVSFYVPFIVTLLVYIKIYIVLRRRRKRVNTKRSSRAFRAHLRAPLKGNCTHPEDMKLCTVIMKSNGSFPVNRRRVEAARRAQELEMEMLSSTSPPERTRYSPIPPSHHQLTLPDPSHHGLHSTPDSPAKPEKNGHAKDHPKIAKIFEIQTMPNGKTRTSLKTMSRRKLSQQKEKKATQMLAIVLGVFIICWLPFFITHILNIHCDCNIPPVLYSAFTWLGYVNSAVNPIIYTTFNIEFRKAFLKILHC
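Calcium flux readout, no-wash dye, 1 read/s. Inducible HEK293 Trex D2 line, overnight 30 C. Compound alone 180 s (agonist flags), then EC20 dopamine, another 180 s to score potentiation.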
D2 ag-1 – D2 dopamine receptor (human) agonism. P14416. activation, % at 2 µM. 0.53% of 340,000 active. HEK293 T-REx D2 cells, calcium flux agonist mode. AID 485358;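 active = activation over 3 SD above normal in the single-dose calcium agonist read, cut at about 30% in these data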; note: 0% is about no effect
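Tetracycline-induced HEK293 Trex cells with D2 receptor force-coupled to calcium signaling, plated overnight at 30 C and loaded with no-wash calcium dye. Calcium flux read kinetically for 180 s after compound addition; responses flag agonists.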
D2 ag-2 – human D2 receptor agonism in beta-arrestin assay. DiscoveRx PathHunter D2 beta-arrestin, luminescence, 90 min; 100% = 57 uM dopamine signal. 0.084% of 360,000 active. activation, % (concentration not given with the values). P14416; in the data active = activation above about 40%; inconclusive = between about 15% and that limit
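Agonist mode: compounds alone added to overnight-plated D2 PathHunter cells for 90 min at 37 C, with 57 uM final dopamine (EC100) defining full response. Beta-arrestin recruitment detected by chemiluminescent reagent, read after 1 h at ambient temperature.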
D2 PAM-2 – human D2 receptor positive allosteric modulation. P14416. DiscoveRx D2 beta-arrestin cells, luminescence, 90 min; 100% = 57 uM dopamine signal. potentiation, % (no concentration beside the values). 0.23% of 360,000 active. AID 624464; in the data active = potentiation above about 50%; inconclusive = mostly about 30% to 49%
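D2 cells co-treated with compound plus 50 nM dopamine (EC20) for 90 min at 37 deg C to detect potentiation. Beta-arrestin recruitment was read as enzyme-fragment luminescence after 1 h at ambient temperature. Full response was set by 57 uM dopamine.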
D2 antagonist – antagonizes the human D2 dopamine receptor; HEK293 TREx D2 cells, calcium flux, dopamine EC80; P14416; inhibition, % at 10 µM; AID 485344; 2% of 340,000 active; in the data active = inhibition above about 30%; inactive = below that, where a call was filed; note: 0% is about no effect
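Compounds are added to dye-loaded, induced HEK293 T-REx cells coupled to calcium release via D2; after a 3 min kinetic read an EC80 dopamine stimulus is given and fluorescence is recorded for 3 more min.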
The depositor's hits bear a star; u = inconclusive; x = no result shown; ! = not active in a repeat.

SMILES	D2 PAM-1	D2 ag-1	D2 ag-2	D2 PAM-2	D2 antagonist
COc1ccccc1N1CCN(CCC(=O)Nc2cccc(F)c2)CC1	-31.7	20.7	2.2	-41.6	x
CCOC(=O)C1(CCOc2ccccc2)CCN(Cc2ccc(-n3cccn3)cc2)CC1	-20.5	0.4	-4.0	-1.3	35.2*
COc1cccc(CCNC(=O)c2cnc3sc(N4CCOCC4)nn3c2=O)c1	0.4	-0.5	x	x	x
Cc1cccc(OCCSc2nc3ccc(NC(=O)c4cccs4)cc3s2)c1	7.1	1.7	x	x	x
O=c1oc2cc(O)ccc2cc1-c1nc2c(s1)CCc1ccccc1-2	-23.6	141.0*	0.8	15.2	80.2*
COc1cc(C(=O)O/N=C(\N)c2ccncc2)cc(OC)c1OC	-8.6	-0.6	13.6	84.0*	12.8
Clc1cccc2c1Sc1ccccc1CC2N1CCNCC1 (configuration not stated)	-17.3	2.3	-1.9	-16.6	65.8*
COc1ccc(NC(=O)c2ccc3c(c2)CCN3S(=O)(=O)c2ccc(C)cc2)cc1Cl	14.5	0.6	x	x	x
CN1CCN(c2nc(NCc3ccco3)nc(N)c2[N+](=O)[O-])CC1	-23.6	-0.6	-0.2	-23.6	77.2*
Nc1c(C(O)(C(F)(F)F)C(F)(F)F)cc(C(O)(C(F)(F)F)C(F)(F)F)c2ccccc12	-3.9	1.2	u	91.4*	14.7
COc1ccc(CNc2nc3c(-c4ccc(C)cc4)nnn3c3ccccc23)cc1	-17.1	2.0	x	x	x
O=C(CC(c1ccccc1)c1cc(Br)ccc1O)NCCCN1CCOCC1 (configuration not stated)	-5.5	-0.1	-5.2	-6.6	-2.4
COc1ccc(C(CNC(=O)C(CCSC)NC(=O)c2ccccc2Cl)N2CCCCC2)cc1 (configuration not stated)	-5.0	0.8	-3.3	-16.9	40.7*
CC1=C(C(=O)Nc2ccccc2)C(c2cccs2)n2nnnc2N1 (configuration not stated)	2.3	-0.6	-1.6	-8.2	35.8*
COc1ccc(-c2cc([N+](=O)[O-])ccc2OCC(=O)N(C)CC(=O)Nc2ccc(C)cc2)cc1	-3.1	-1.3	-4.0	-26.4	-4.6
COc1ccc(NC(=O)CSc2nc3nc(C)c(Cc4ccccc4Cl)c(C)n3n2)cc1OC	1.3	x	x	x	x
S=C(Nc1ccc(Cl)c(Cl)c1)NC1CCN(Cc2ccccc2)CC1	-28.4	2.4	-1.1	-17.6	45.2*
COc1ccc(C(=O)NCc2nnc(SCC(=O)Nc3ccc(F)cc3)n2-c2ccccc2)cc1	12.3	0.2	x	x	x
O=C(c1ccc([N+](=O)[O-])o1)N1CCN(Cc2ccccc2)CC1	3.2	-0.2	5.6	-22.4	5.5
C=CCNc1nc(NCCN2CCOCC2)nc(N2CCOCC2)n1	13.5	0.0	-0.4	-15.7	-0.2
N#CCOC(=O)C1CCN(S(=O)(=O)c2ccc3c(c2)OCCO3)CC1	33.5*	0.5	-1.5	1.4	5.4
Cc1ccc(-c2nnc(N(C)C(=O)c3cccnc3)s2)cn1	5.7	-1.3	-1.3	22.9	16.1
C=CCc1ccccc1OCC(O)CN1CCN(c2ccccc2)CC1 (configuration not stated)	-22.0	-3.8	x	x	x
CCN(C(=O)Cn1c(=O)n(Cc2ccc3c(c2)OCO3)c(=O)c2ccc(C(=O)NC3CCCCC3)cc21)c1cccc(C)c1	-4.2	1.0	x	x	x
c1ccc(COc2cccc(CN3CCN(c4ccccn4)CC3)c2)cc1	-8.3	0.0	47.9*	u	-20.4
SMILES	D2 PAM-1	D2 ag-1	D2 ag-2	D2 PAM-2	D2 antagonist
COc1cc2nc(/C=C/c3ccc(N(C)C)cc3)sc2cc1SC	-4.0	66.6*	-3.4	-7.6	23.5
CC(=O)N1c2ccc(S(=O)(=O)N3CCC(C(=O)Nc4cc(C)cc(C)c4)CC3)cc2CC1C (configuration not stated)	-21.5	-1.8	-1.0	-30.9	70.6*
O=C(CSc1n[nH]c(-c2ccccc2)n1)N1CCN(c2ccccc2F)CC1	-9.9	x	x	x	x
COc1ccccc1CN1CC(C(=O)NCCN(C)CCc2ccccc2)CCC1=O (configuration not stated)	-16.4	45.5*	0.5	-23.7	24.2
CCc1ccc(S(=O)(=O)c2nnn3c2nc(NC2CCCCCC2)c2sccc23)cc1	0.2	-1.9	x	x	x
Cc1cc(C)c2oc(-c3ccc(C)c(NC(=O)/C=C/c4ccco4)c3)nc2c1	-5.1	-0.8	x	x	x
O=C(N1CCN(Cc2ccccc2)CC1)C12CC3CC(CC(C3)C1)C2	10.3	-1.3	-2.8	-24.3	-19.9
O=[N+]([O-])c1nn(-c2ccc3c(c2)OCCO3)n(O)c1=NCc1ccccc1Cl	-1.6	-0.2	12.4	54.3*	23.9
O=C(Nc1nccs1)C1CC(=O)N(Cc2ccco2)C1 (configuration not stated)	46.3*	0.7	-4.1	9.4	-16.7
CC(=O)c1ccc(NC(=S)N2CCC(Cc3ccccc3)CC2)cc1	-5.7	-1.4	-2.8	-11.5	32.5*
COC(=O)C(N)Cc1ccc(Cl)cc1 (configuration not stated)	13.2	-1.0	-6.0	-2.0	-8.3
COC(=O)[C@H]1[C@H]2C[C@H]3c4[nH]c5ccccc5c4CCN3C[C@H]2CC[C@@H]1O	-22.9	-1.0	4.1	-23.2	86.8*
CCCn1c(Nc2ccccc2C)nc2ccccc21	-12.7	-0.2	-0.4	-32.7	42.5*
CCN(c1ccc(OC)cc1)S(=O)(=O)c1nnc(NC(=O)COc2ccccc2)s1	37.3*	-0.2	4.8	-5.5	-9.4
CC1=CC(C)(C)Nc2ccc(OC(=O)CCN3C(=O)c4ccccc4C3=O)cc21	1.1	-0.8	u	130.5*	-1.3
CCc1ccc(NC(=O)Cn2c(=O)n(CC3CCCO3)c(=O)c3cc(OC)c(OC)cc32)cc1 (configuration not stated)	3.5	x	x	x	x
CCC(CC)C(=O)Nc1ccc2nc(SCC(=O)N3CCCC3)sc2c1	17.8	-1.5	x	x	x
CCOc1ccc(S(=O)(=O)N2CCN(S(=O)(=O)c3ccc(C(C)=O)cc3)CC2)cc1	7.6	-0.2	-6.2	-1.9	35.7*
Cc1ccc(C)c(Cn2c(=O)n(CCCC(=O)NCCc3ccc(Cl)cc3)c(=O)c3ccccc32)c1	2.8	x	x	x	x
CCN(CC)CCNC(=O)c1ccc(NC(=O)COc2ccc3c(c2)CCC3)cc1	1.6	0.7	-7.5	-4.8	32.3*
Cn1c(CCC(N)=O)nnc1SCC(=O)Nc1ccccc1C(=O)NC1CC1	-6.8	0.8	4.1	-6.1	31.4*
Cc1ccc2c(Cl)c(C(=O)Nc3ccc4c(c3)OCO4)sc2c1	2.5	0.6	1.4	-1.7	33.6*

Screens (PubChem BioAssay)
